# Out of some 360,000 compounds screened, about 3,700 (1%) were called active. Another 2% or so got no clear call; they are omitted.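 Rule for the calls: active = normalized GFP-positive differentiation at or above the plate's own cutoff, the solvent-only control mean plus 3 SD; inconclusive = no clear call, values can overlap the other calls; inactive = the rest.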 Shown is part of a subset that was picked to be rich in actives.
# Experiment: induction of myeloid progenitor differentiation, primary screen, cell-based, flow cytometry, MLPCN library (AID 624256);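 for GFP+ MAC1+ double positive: cells exposed to compound for four days before flow analysis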;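 for normalized GFP-positive differentiation: cells exposed to compound for four days before flow analysis; 0% = DMSO wells and 100% = fulvestrant positive control at 5 µM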
# Conditions: ER-HoxA9 myeloid progenitors, lysozyme-GFP differentiation, at 10 µM; GFP+ MAC1+ double positive: measured here: differentiation confirmed by MAC1 staining, stronger effect = higher value; normalized GFP-positive differentiation: stronger effect = higher value
SMILES,GFP+ MAC1+ double positive [%],outcome,normalized GFP-positive differentiation
CC(C)N(C(=O)[C@H]1C[C@H](CC(=O)NC(C)(C)C)C(=O)N2CCc3c([nH]c4ccc(Cl)cc34)[C@]12C)C(C)C,1.5,–,8.17% (active)
CC1(C(=O)NS(=O)(=O)c2ccccc2)CCN1C(=O)C1CCCCC1 (stereo not drawn),1.3,inactive,–
O=C(CSc1cccc[n+]1[O-])c1ccc(Cl)cc1,0.4,inactive,–
O=C1C(Sc2cccc(F)c2)=C[C@@]2(O)CC[C@@H](O)[C@]1(Sc1cccc(F)c1)[C@H]2O,2,inactive,–
CCCCNC(=O)C[C@@H]1C[C@@]2(C(=O)OC)CC(C)(C)CC=C2N(Cc2ccco2)C1=O,2.1,inactive,–
C[C@H](NC(=O)CC[C@H]1O[C@@H](n2ccc(=O)[nH]c2=O)[C@H](O)[C@@H]1O)c1cccc2ccccc12,1.1,inactive,–
Cc1cc2c(cc1C)N1C(=O)c3cc4ccccc4cc3NC(=O)C1C(=O)N2 (stereo not drawn),1.5,inactive,–
c1nc(COc2nsnc2N2CCOCC2)cs1,7.1,–,13.2% (active)
CC(C)CNC(=O)COC(=O)/C=C/c1ccccc1[N+](=O)[O-],4.9,–,14.3% (active)
CCC(C(=O)Nc1c(C)cccc1C)n1c(-c2cc(C)cs2)nc2ccccc21 (stereo not drawn),3.7,inactive,–
Cc1cnc(C(=O)N2CCCC(N3CCN(c4ccccc4F)CC3)C2)cn1 (stereo not drawn),6.8,inactive,–
CC1CCCC(NC(=O)c2cc(S(=O)(=O)N3CCCCC3)ccc2Cl)C1C (stereo not drawn),1.2,inactive,–
CC(C)C1C(=O)N(Cc2cn(CCC3OCCO3)nn2)CCS(=O)(=O)N1Cc1ccc(-c2ccccc2C(F)(F)F)cc1 (stereo not drawn),1.5,inactive,–
N#CC1=C(N)Oc2c(ccc3cccnc23)C1c1ccncc1 (stereo not drawn),0,inactive,–
CC(=O)OCC(C)n1c(=O)c2ccccc2n1C(C)=O (stereo not drawn),1,inactive,–
COc1ccc(S(=O)(=O)N[C@@H]2C=C[C@@H](CC(=O)N3CCc4ccccc4C3)O[C@@H]2CO)cc1,1.9,inactive,–
O=C(Nc1cccc(C(F)(F)F)c1)c1ccc(N2CCNCC2)c([N+](=O)[O-])c1,0.4,inactive,–
CCOC(=O)[C@]12CCCC=C1N(CCC1=CCCCC1)C(=O)[C@H](CC(=O)N1CCSCC1)C2,4.4,inactive,–
O=C(NC1C2CC3CC(C2)CC1C3)c1ccc(N2CCNCC2)c([N+](=O)[O-])c1 (stereo not drawn),0.8,–,16.7% (active)
CCN(Cc1cc2cc(C)ccc2[nH]c1=O)S(=O)(=O)c1ccccc1,0.4,inactive,–
COC(=O)C[C@@H]1C=C[C@@H](NC(=O)c2ccc3c(c2)OCO3)[C@@H](CO)O1,3.1,inactive,–
CCOc1ccc(CCN2C(=O)C(=O)N([C@@H](Cc3ccc(O)cc3)CN3CCC[C@H]3CN3C(=O)C(=O)NC[C@@H]3CC(C)C)C[C@@H]2Cc2ccccc2)cc1,1,inactive,–
COC(=O)C1=CN(c2c(C)cc(C)cc2C)C(N)=C(C#N)C1c1cccc(F)c1 (stereo not drawn),1.5,inactive,–

SMILES,GFP+ MAC1+ double positive [%],outcome,normalized GFP-positive differentiation
Nc1nc2c(ncn2[C@@H]2O[C@H](CNS(=O)(=O)N3CCc4ccccc4C3)[C@@H](O)[C@H]2O)c(=O)[nH]1,0.7,inactive,–
CC(C)N1C(=O)c2ccccc2NC(=O)C1C(=O)NCc1cccs1 (stereo not drawn),2.7,inactive,–
Cc1c(-c2ccccc2)cn2c1-c1ccc(C)n1CC2,1.4,–,31.7% (active)
Cc1cc(=O)oc2c1c(C)nn2-c1ccc(Cl)cc1,0.3,inactive,–
Nc1ccc(C(=O)N2CCN(S(=O)(=O)c3ccc(Cl)cc3)CC2)cc1[N+](=O)[O-],0.1,inactive,–
O=C(C[C@H]1CC[C@@H](NC(=O)c2ccncc2)[C@@H](CO)O1)NCC1CC1,0.9,inactive,–
CN1CCN(CCC(=O)N/N=C/C=C2\N(C)c3ccccc3C2(C)C)CC1,2.2,–,224% (active)
CCCCC[C@H](C)N1C[C@@H](COCc2ccccc2)Oc2cc(N3CC[C@@H](N(C)C)C3)ccc2S1(=O)=O,1.2,inactive,–
Cc1c(C(=O)NCC2CC2)sc(=O)n1Cc1cccc(F)c1,4.3,inactive,–
COc1cc(NC(=O)c2cccs2)ccc1NC(=O)c1ccccc1Cl,0.6,inactive,–
COc1ccc(/C=C(\C#N)C(=O)NCCCn2ccnc2)cc1,0.1,inactive,–
Cc1cccc(C)c1NC(=O)COC(=O)c1ccccc1O,0.5,inactive,–
Cc1ccc(Cn2cc(CN3CC(N4CCN(C)CC4)CS3(=O)=O)nn2)cc1 (stereo not drawn),1,inactive,–
CSCCC(NS(=O)(=O)c1ccccc1F)C(=O)N1CC=C(c2ccccc2)CC1 (stereo not drawn),1.3,–,63.9% (active)
Fc1ccc(-c2ccc(NCCN3CCOCC3)nn2)cc1,0.2,inactive,–
O=C(Cc1csc(Nc2nc(=S)[nH]c3ccccc23)n1)NCCCN1CCN(c2cccc(Cl)c2)CC1,1,inactive,–
COc1ccc(C2(O)C(=O)Nc3ccccc32)cc1 (stereo not drawn),0.4,inactive,–
Cc1cc(C(=O)N2CCCC2(C)C(=O)O)c(C)o1 (stereo not drawn),1.3,inactive,–
O=c1[nH][nH]c2c1[C@H](c1ccc(Cl)cc1)O[C@H](CCc1ccccc1)C2,0.6,inactive,–
C=CCNc1nc(N)c([N+](=O)[O-])c(NC2CCCCC2)n1,1,inactive,–
CCCCCNC(=O)C1C(=O)Nc2ccccc2C(=O)N1C(C)(C)C (stereo not drawn),0.8,inactive,–
O=C(NCC1CCCCC1)NCC1CCCCC1,5.3,–,9.67% (active)
Cc1noc(C)c1COC(=O)c1cc2ccccc2cc1O,1.2,inactive,–

SMILES,GFP+ MAC1+ double positive [%],outcome,normalized GFP-positive differentiation
CC1(C(=O)NS(=O)(=O)c2ccccc2Cl)CCN1C(=O)c1cccc(F)c1 (stereo not drawn),0.8,inactive,–
CC(C)c1nc2ccc(C(=O)O)cc2[nH]1,15,–,15.9% (active)
COc1ccc(NCCc2ccccn2)cc1,0.7,inactive,–
S=C(NCCCc1cnc[nH]1)NCCCN(Cc1ccc(Cl)c(Cl)c1)c1ccc(Br)cn1,1.1,inactive,–
COc1ccc(/C=C/C(=O)c2c(O)cc(OC)cc2OC)cc1,1.7,inactive,–
Cc1cc(Br)cn2c(Cc3cccc(F)c3)c(-c3cccc(Br)c3)nc12,0.6,inactive,–
Fc1cccc(Cl)c1COc1ccc(-c2nnco2)cc1,1.8,inactive,–
O=C1NC[C@H](CCCCN2C[C@H](Cc3ccccc3)N(Cc3ccccc3)C(=O)C2=O)N(CCc2ccc(O)cc2)C1=O,1,inactive,–
O=C1c2ccccc2-c2ncnc3c(N4CCOCC4)cc(N4CCOCC4)c1c23,4.8,–,41.7% (active)
CS(=O)(=O)N1CCN(c2ccc(C(=O)NC3C4CC5CC(C4)CC3C5)cc2[N+](=O)[O-])CC1 (stereo not drawn),1,inactive,–
CCOc1nc(-c2ccc(OC)cc2)ccc1-c1noc(-c2cc(OC)c(OC)c(OC)c2)n1,26.5,–,69% (active)
CCOC(=O)c1c(-c2ccc(C)cc2)csc1/N=C(\C)C1=C(O)c2ccccc2C1=O,10.3,–,142% (active)
CCOC(=O)[C@]12CCCC=C1N(Cc1cccc3ccccc13)C(=O)[C@H](CC(=O)NCC13CC4CC(CC(C4)C1)C3)C2,2.1,inactive,–
Cc1ccc(Nc2nc(Cl)c(C=O)s2)cc1,1.3,–,146% (active)
CN(C(=O)CN1CCN(c2cc(-c3ccc(OCc4ccccc4)cc3)ncn2)CC1)c1ccccc1,1.4,inactive,–
COC(=O)C1C(=O)c2c([nH]c(C(=O)OCCSC)c2C)CC1C (stereo not drawn),3.1,inactive,–
C[C@H]([C@@H](O)[C@@H](O)[C@@H](C)C(C)(C)C)[C@H]1CC[C@H]2C3CC[C@H]4C[C@H](OS(=O)(=O)O)[C@@H](OS(=O)(=O)O)C[C@]4(C)[C@H]3CC[C@]12C (stereo partly drawn),3.3,inactive,–
NC(Cc1ccc(F)cc1)c1csc(Nc2nncc3ccccc23)n1 (stereo not drawn),0.8,inactive,–
Cc1ccc2nc(-c3ccccc3)c(CC3CCCCC3)n2c1,0.3,inactive,–
Cc1ccc(Oc2nc3ccccc3n3c(C)nnc23)cc1,5.3,inactive,–
Nc1nc(NCC2CCCO2)nc(Nc2ccccc2F)c1[N+](=O)[O-] (stereo not drawn),0.2,inactive,–
CCc1nc2c(OCCOc3ccccc3)cccn2c1N(C)C(=O)c1cccs1,0.5,inactive,–
CCc1ccc(C(=O)OCC(=O)Nc2cccc(S(=O)(=O)NC3=NCCCCC3)c2)cc1,0.1,inactive,–
